About 7,900 targets were measured; listed, in parts, are those with a hit and a random draw of the rest. About 0.6% of all pairs of compound and target were hits. Values without a mark were called inactive.
Tests used:
Assay in all cases: log2 fold change, soluble protein after heating vs DMSO (PISA); higher = thermal stabilisation; K562 cells, 10 uM, 30 min; active = over 0.2 and 3.5 SD of the protein, either way, in both replicates (recomputed)
[1] = compound: CC1=C(C=C(C=C1)NC(=O)C2=CC(=CC=C2)C(C)(C)C#N)NC3=CC4=C(C=C3)N=CN(C4=O)C
Outline: (§1)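 Values are thermal stability changes relative to control samples and are taken from duplicates. They are stated as log2 fold changes. Before quantification by TMTpro 16plex LC-MS/MS with equalised channel sums, K562 cells at 2×10^6 cells/mL were treated with 10 μM compound for 30 min, heated in aliquots for 3 min across 48°C-58°C, pooled, extracted in PBS with 0.5% NP-40 at 4°C, and centrifuged at 21,000xg for 90 min to give the soluble supernatant.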

[2] = compound: CC1=CC=C(C=C1)SC2=C3C=C(SC3=CN=C2)C(=O)N
Outline: as §1

Nexturastat A = compound: CCCCN(Cc1ccc(C(=O)NO)cc1)C(=O)Nc1ccccc1 [Nexturastat A]
Outline: as §1

[3] = compound: CCCS(=O)(=O)Nc1ccc(F)c(C(=O)c2c[nH]c3ncc(Cl)cc23)c1F
Outline: as §1

givinostat = compound: CCN(CC)Cc1ccc2cc(COC(=O)Nc3ccc(C(=O)NO)cc3)ccc2c1 [givinostat]
Outline: as §1

[4] = compound: CC[C@@H]1C(=O)N(C)c2cnc(Nc3ccc(C(=O)NC4CCN(C)CC4)cc3OC)nc2N1C1CCCC1
Outline: as §1

volasertib = compound: CC[C@@H]1C(=O)N(C)c2cnc(Nc3ccc(C(=O)N[C@H]4CC[C@H](N5CCN(CC6CC6)CC5)CC4)cc3OC)nc2N1C(C)C [volasertib]
Outline: as §1

[5] = compound: CC[C@H](C)N1C=C(C2=C(C=C(C=C21)C3=CN=C(C=C3)N4CCNCC4)C(=O)NCC5=C(C=C(NC5=O)C)C)C
Outline: as §1

epoxomicin = compound: CC[C@H](C)[C@@H](C(=O)N[C@@H]([C@@H](C)O)C(=O)N[C@@H](CC(C)C)C(=O)[C@]1(CO1)C)NC(=O)[C@H]([C@@H](C)CC)N(C)C(=O)C [epoxomicin]
Outline: as §1

[6] = compound: CCn1c(C(=O)N(C2CC2)C2CC2)cc2c3c(ncn3C)c(Nc3cc(C)n(C)n3)nc21
Outline: as §1

[7] = compound: CCn1cc(-c2ccnc3[nH]c(-c4cccc(CN(C)C)c4)cc23)c(-c2ccc(NC(=O)N(C)C)cc2)n1
Outline: as §1

[8] = compound: CN1C2=C(C3=C1C(=O)N(N=C3)CC4=CC(=CC=C4)N)SC(=C2)S(=O)C
Outline: as §1

[9] = compound: CN1CCC(CNc2ccc3ncc(-c4cccc(OC(F)(F)F)c4)n3n2)CC1
Outline: as §1

[10] = compound: CC1=C(C=C(C=C1)NC(=O)C2=CC(=CC=C2)N(C)C)NC(=O)C3=CC=C(C=C3)O
Outline: as §1

[11] = compound: CC1=NC(=CC=C1)C2=C(N=C(N2)C(C)(C)C)C3=CC4=NC=CN=C4C=C3
Outline: as §1

[12] = compound: CCCc1cc(C)[nH]c(=O)c1CNC(=O)c1cc(-c2ccnc(N3CCN(C)CC3)c2)cc2c1cnn2C(C)C
Outline: as §1

barasertib = compound: CCN(CCCOc1ccc2c(Nc3cc(CC(=O)Nc4cccc(F)c4)[nH]n3)ncnc2c1)CCOP(=O)(O)O [barasertib]
Outline: as §1

rosiglitazone = compound: CN(CCOC1=CC=C(C=C1)C[C@H]2C(=O)NC(=O)S2)C3=CC=CC=N3 (racemic) [rosiglitazone]
Outline: as §1

vemurafenib = compound: CCCS(=O)(=O)Nc1ccc(F)c(C(=O)c2c[nH]c3ncc(-c4ccc(Cl)cc4)cc23)c1F [vemurafenib]
Outline: as §1

[13] = compound: CN(C)CC(=O)Nc1ccc2[nH]c(=O)c3ccccc3c2c1
Outline: as §1

Chain of UniProt Q96LZ7 (Q96LZ7 whole entry, looked up): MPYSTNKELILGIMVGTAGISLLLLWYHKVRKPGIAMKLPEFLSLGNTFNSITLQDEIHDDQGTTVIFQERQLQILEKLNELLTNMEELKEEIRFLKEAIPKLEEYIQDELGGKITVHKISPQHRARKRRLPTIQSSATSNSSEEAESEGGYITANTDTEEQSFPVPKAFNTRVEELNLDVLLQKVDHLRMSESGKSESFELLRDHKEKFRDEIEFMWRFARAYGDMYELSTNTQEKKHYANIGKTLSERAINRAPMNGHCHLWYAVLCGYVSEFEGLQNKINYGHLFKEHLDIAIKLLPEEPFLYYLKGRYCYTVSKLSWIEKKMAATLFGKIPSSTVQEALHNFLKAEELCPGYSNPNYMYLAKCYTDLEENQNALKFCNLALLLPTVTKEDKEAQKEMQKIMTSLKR
Chain of UniProt O15127 (O15127 whole entry, looked up): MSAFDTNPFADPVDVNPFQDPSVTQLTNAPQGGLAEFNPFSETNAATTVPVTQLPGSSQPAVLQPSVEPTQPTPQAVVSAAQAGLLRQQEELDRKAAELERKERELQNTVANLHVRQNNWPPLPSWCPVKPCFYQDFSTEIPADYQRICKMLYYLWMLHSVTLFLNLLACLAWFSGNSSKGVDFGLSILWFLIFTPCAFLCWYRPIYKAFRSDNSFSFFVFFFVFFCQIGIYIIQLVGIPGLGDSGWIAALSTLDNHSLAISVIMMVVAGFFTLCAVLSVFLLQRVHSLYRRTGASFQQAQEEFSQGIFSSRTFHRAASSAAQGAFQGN
Chain of UniProt Q5VUM1 (Q5VUM1 whole entry, looked up): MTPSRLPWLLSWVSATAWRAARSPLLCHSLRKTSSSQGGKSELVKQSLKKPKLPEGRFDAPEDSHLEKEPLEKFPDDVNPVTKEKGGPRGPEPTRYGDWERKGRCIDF
Chain of UniProt Q6R327 (Q6R327 whole entry, looked up): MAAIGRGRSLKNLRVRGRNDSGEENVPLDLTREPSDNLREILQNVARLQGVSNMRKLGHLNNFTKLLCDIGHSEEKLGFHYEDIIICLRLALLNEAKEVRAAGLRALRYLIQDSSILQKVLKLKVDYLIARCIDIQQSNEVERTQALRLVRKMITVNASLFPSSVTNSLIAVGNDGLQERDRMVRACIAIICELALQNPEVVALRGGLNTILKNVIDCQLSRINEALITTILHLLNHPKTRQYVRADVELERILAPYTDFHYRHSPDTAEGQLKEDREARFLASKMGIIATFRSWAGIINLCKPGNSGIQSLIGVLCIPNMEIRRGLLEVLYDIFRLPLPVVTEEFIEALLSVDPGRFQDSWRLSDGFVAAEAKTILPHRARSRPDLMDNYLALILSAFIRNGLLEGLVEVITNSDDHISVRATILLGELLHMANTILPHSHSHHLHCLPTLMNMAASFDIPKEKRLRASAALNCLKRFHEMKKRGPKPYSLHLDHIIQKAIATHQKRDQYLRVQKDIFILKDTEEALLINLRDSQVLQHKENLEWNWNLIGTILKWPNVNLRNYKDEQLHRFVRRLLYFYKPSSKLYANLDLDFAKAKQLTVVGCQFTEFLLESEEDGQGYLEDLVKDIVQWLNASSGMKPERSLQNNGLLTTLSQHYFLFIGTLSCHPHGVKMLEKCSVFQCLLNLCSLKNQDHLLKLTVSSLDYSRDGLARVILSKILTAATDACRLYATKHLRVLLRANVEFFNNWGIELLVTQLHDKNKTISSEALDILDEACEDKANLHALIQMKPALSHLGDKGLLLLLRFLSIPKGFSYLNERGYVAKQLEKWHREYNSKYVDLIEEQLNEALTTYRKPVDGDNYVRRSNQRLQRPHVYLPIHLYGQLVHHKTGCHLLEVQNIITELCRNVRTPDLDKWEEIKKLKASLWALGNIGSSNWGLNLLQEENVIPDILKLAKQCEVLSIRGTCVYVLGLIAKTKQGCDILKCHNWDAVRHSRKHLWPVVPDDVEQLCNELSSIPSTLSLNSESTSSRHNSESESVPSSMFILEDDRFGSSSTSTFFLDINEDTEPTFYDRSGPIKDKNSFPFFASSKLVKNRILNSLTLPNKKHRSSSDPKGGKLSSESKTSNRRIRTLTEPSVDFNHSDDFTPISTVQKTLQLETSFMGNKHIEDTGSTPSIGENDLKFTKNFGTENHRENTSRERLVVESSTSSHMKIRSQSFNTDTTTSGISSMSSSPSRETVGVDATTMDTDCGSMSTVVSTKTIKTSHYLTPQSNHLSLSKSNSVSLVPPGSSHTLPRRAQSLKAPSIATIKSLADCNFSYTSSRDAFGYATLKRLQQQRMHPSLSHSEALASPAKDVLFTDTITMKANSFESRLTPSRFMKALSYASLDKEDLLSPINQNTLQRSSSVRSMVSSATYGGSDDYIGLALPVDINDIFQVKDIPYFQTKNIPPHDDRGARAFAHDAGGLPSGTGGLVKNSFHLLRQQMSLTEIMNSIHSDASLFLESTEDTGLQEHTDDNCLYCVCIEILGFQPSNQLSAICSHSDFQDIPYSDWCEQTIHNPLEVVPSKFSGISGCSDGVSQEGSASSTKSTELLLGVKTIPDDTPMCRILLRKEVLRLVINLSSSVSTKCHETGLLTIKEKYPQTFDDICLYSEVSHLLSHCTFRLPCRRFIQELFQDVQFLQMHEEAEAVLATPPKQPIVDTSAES
Chain of UniProt A6NEQ0 (A6NEQ0 whole entry, looked up): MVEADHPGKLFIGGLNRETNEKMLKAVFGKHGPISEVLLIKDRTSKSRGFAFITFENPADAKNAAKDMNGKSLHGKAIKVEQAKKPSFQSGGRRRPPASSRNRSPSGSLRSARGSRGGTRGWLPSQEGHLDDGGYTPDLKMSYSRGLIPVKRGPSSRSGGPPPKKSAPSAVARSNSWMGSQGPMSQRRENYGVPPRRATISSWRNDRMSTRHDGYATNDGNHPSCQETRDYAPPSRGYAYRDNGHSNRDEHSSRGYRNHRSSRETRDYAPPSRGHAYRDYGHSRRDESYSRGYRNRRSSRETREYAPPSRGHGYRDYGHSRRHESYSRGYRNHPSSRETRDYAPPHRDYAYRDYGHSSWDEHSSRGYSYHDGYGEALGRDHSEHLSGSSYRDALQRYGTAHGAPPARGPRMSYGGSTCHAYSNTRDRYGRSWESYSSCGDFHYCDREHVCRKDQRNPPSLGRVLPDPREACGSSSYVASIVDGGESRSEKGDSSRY

| Target | log2 fold change [1] | log2 fold change [2] | log2 fold change (Nexturastat A) | log2 fold change [3] | log2 fold change (givinostat) | log2 fold change [4] | log2 fold change (volasertib) | log2 fold change [5] | log2 fold change (epoxomicin) | log2 fold change [6] | log2 fold change [7] | log2 fold change [8] | log2 fold change [9] | log2 fold change [10] | log2 fold change [11] | log2 fold change [12] | log2 fold change (barasertib) | log2 fold change (rosiglitazone) | log2 fold change (vemurafenib) | log2 fold change [13] |
| --- | --- | --- | --- | --- | --- | --- | --- | --- | --- | --- | --- | --- | --- | --- | --- | --- | --- | --- | --- | --- |
| RICTOR isoform 3 (UniProt Q6R327) | -0.09 | 0.074 | 0.25 | 0.018 | -0.057 | -0.271 | -0.758 (active) | -0.033 | 0.064 | -0.585 | -0.083 | 0.265 | -0.169 |  |  |  |  |  |  |  |
| RBMY1E (UniProt A6NEQ0) |  | 0.183 |  | 0.082 | 0.059 | -0.068 | -0.236 | -0.034 |  | -0.134 | 0.084 |  | -0.199 | 0.009 | 0.075 | -0.023 | 0.135 | -0.058 |  |  |
| RABGAP1L isoform 5 (UniProt Q5R372) | -0.106 | -0.047 | -0.009 | -0.016 | -0.013 |  | 0.01 | 0.074 | -0.085 | 0.017 |  | 0.059 |  |  | -0.055 | -0.197 | 0 | 0.046 |  |  |
| SCAMP2 (UniProt O15127) | -0.032 | 0.046 | -0.061 | 0.043 | -0.085 | -0.009 | 0.052 | -0.01 | 0.001 | 0.065 | 0.043 | -0.006 | -0.1 | -0.032 |  | 0.013 | -0.029 | -0.043 | 0.081 | 0.061 |
| SDHAF4 (UniProt Q5VUM1) | -0.066 | 0.053 | -0.039 | -0.065 | 0.368 (active) | 0.013 | 0.075 | -0.045 | -0.066 | 0.162 |  | -0.014 |  |  | 0.022 | -0.035 | -0.018 | 0.048 |  |  |
| RPS19 (UniProt M0R2L9) |  | -0.169 |  | -0.98 |  |  | 0.492 | -0.256 |  |  |  |  |  |  |  | 0.113 |  |  |  |  |
| RMDN2 isoform 2 (UniProt Q96LZ7) |  |  |  |  |  |  |  | 0.068 |  |  |  |  |  | -0.022 | -0.127 | -0.196 |  |  | 0.217 | -0.167 |
